Sampled rows, rich in hits. Any-hit rate of the full collection: about 11%.
NPR1 antag: antagonists of human natriuretic peptide receptor Npr1; P16066; HEK293 hNpr1 GloSensor cGMP, ANP-stimulated luminescence; Potency, µM (series often up to 46.3 µM), without a hit: at the top dose activity change, negative = inhibition, hits mostly inhibitors; 1.6% of 76,000 active; calls by dose curve; note: nearly all actives have a fitted effect of over 60% in size
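Compound pre-incubated 30 min at room temperature on GloSensor-loaded HEK293 cells stably carrying hNpr1 and the pGS-40F cGMP biosensor. Stimulation uses hNppA at 0.1 nM final; luminescence is taken at baseline and 20 min post-agonist.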
HEK293 tox: cytotoxic compounds in HEK 293 cells | 6.6% of 94,000 active | Potency, µM (series often up to 115 µM), for inactives: at the highest dose activity change, negative = cytotoxicity, most hits filed as inhibitors | HEK 293 viability, ATP luminescence (CellTiter-Glo), 48-72 h | AID 1345083; note: nearly all actives have a fitted effect of over 60% in size
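CellTiter-Glo luminescence (cellular ATP) was read after 48 or 72 hr of compound exposure at 37 degree Celsius. Cells were HEK 293 plated at 250 cells/well.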
Luciferase inh: blocks purified firefly luciferase enzyme activity; P08659; purified P. pyralis luciferase, luminescence, biochemical; Potency, µM (titrated, usually from 115 µM), most hits filed as inhibitors; 2.5% of 76,000 active; note: nearly all actives have a fitted effect of over 65% in size
Target sequence (P08659 whole entry, looked up): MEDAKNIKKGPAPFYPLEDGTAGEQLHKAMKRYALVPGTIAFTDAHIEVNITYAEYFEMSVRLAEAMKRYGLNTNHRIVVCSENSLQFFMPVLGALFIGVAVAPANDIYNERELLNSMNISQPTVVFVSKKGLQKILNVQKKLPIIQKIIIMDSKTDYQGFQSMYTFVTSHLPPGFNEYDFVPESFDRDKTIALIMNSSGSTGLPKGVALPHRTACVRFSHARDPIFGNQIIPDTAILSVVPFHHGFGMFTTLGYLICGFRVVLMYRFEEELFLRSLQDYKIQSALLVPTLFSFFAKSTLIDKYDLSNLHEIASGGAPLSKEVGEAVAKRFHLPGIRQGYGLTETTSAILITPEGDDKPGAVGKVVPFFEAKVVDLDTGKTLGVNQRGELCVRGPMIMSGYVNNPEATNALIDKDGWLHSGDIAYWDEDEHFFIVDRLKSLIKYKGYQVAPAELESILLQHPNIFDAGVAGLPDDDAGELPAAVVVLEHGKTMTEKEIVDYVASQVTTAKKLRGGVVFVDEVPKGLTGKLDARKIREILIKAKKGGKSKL
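Purified P. pyralis luciferase (10nM final) in 50mM Tris acetate pH 7.5, 10mM Mg acetate, 0.01% Tween-20, 0.05% BSA with 10uM D-luciferin and 10uM ATP. Compounds titrated qHTS. Luminescence imaged on CCD.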
3T3 cytotox: cytotoxic compounds in NIH 3T3 cells | NIH 3T3 viability, CellTiter-Glo ATP luminescence, 48-72 h | Potency, µM (series often up to 96.7 µM), without a hit: top-dose activity change, negative = cytotoxicity, usual class: inhibitors | 4.3% of 94,000 active; note: nearly all actives have a fitted effect of over 55% in size
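NIH 3T3 cells at 400 cells/well received 23 nL of compound by pintool and were incubated 48 or 72 h at 37 °C. Viability was read as ATP-coupled CellTiter-Glo luminescence.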
* hit, by the source's call; i = inactive; ? = inconclusive; . = not tested or not shown; ! = not confirmed by another sample; [ ] = another dose, or the depositor's remark. Unless noted, calls come from the whole dose curve; as a rule, active = well fitted curve in the direction sought with a large enough effect; inconclusive = small, poorly fitted or top-dose-only effect, or another doubt; inactive = no such curve, though single readings can be large; an effect the other way counts as inactive or inconclusive. % is set by controls: 0 for no effect and ±100 for the full control effect; potency is the fitted concentration of half-maximal effect.

SMILES | NPR1 antag | HEK293 tox | Luciferase inh | 3T3 cytotox
O=C(c1ccc(Cl)cc1)N1CCNc2cnc(Nc3cccc(C(F)(F)F)c3)nc2C1 | ? | 32µM* | i | 22µM*
Cc1cc(Cn2cc3c4c(cccc42)[C@H](CC(C)C)N[C@H](C(=O)NCc2ccco2)C3)no1 | -3% | 40µM* | i | 28µM*
O=C(Cc1ccccc1)N1CCN(c2cc(-c3ccccc3)[nH]n2)CC1 | -18% | ? | i | ?
Cc1cnc(CN(C)C(=O)CC(c2ccccc2)c2ccc(Cl)cc2)[nH]1 (stereo not drawn) | ? | ? | i | ?
O=C(NC1CCCc2c1cnn2-c1ccc(F)cc1F)c1c(F)cccc1Cl (stereo not drawn) | ? | 35µM* | i | ?
COc1ccc(-c2noc(CC3CCN(C(=O)Cc4ccsc4)CC3)n2)cc1 | ? | 45µM* | i | ?
O=C(NCC1CC1)c1nc2c(o1)CCN(Cc1cccc(O)c1)CC2 | 4%[70.6 µM] | ? | ? | 100µM*
COc1ccc(-c2noc([C@@H]3CCCN3C(=O)c3cc(C)cc(C)c3)n2)cc1OC | -1% | 32µM* | i | ?
O=C(N1CCC2(CC1)CC(Cc1nc(-c3cnccn3)no1)CCO2)C1(c2ccccc2)CC1 (stereo not drawn) | 1% | ? | i | -20%
COc1ccc(F)cc1-c1cccc(C(=O)NCCNC(=O)Nc2ccccc2)c1 | . | 50µM* | . | 35µM*
COc1ccccc1CCN1CCCC(CN(C)C(=O)Cn2cccnc2=O)C1 (stereo not drawn) | -1% | 0% | i | 0%
O=C(CC(c1ccccc1)c1ccccc1Cl)N(Cc1cccnc1)C1CC1 (stereo not drawn) | -26% | 35µM* | i | ?
Cn1ncc2c(C(=O)CCc3ccc(F)cc3)cc(-c3ccc(Cl)cc3Cl)nc21 | . | 35µM* | . | 32µM*
O=C(COc1ccccc1)NC1CCCc2c1[nH]c1c(Cl)cccc21 (stereo not drawn) | -2% | 45µM* | i | ?
Cc1cc(-c2cc3c(cn2)CN(Cc2ccccc2F)CCN3)ccn1 | -16%[70.6 µM] | 71µM* | 25µM* | ?
COc1cccc(S(=O)(=O)N2CCC3(CC2)CC(OC)CCO3)c1 (stereo not drawn) | -7% | 16% | i | 3%
Cc1sc2ccn(C)c(=O)c2c1C(=O)N1CCN(c2ccc(Cl)cc2)CC1 | -11% | 79µM* | i | -15%
Cc1cc(Cl)ccc1-n1nc(C)c([C@@H]2C=C[C@@H](NC(=O)CCC(=O)O)C2)c1C | 1%[70.6 µM] | -4%[172 µM] | 40µM* | 1%[138 µM]
O=C(c1ccc(F)cc1Cl)N1CCC(n2cc(-c3nc(-c4ccccc4)no3)nn2)CC1 | 18µM* | ? | ? | ?
CC(=O)Nc1ccc(C(=O)N2CCc3cn(CC(C)C)c4cccc(c34)C2)cc1 | -12% | ? | i | ?
CC(=O)NC1CCN(C(=O)c2ccc(-c3cccs3)cc2)CC1 | . | 3%[172 µM] | . | -19%[138 µM]
Cc1ccccc1-c1[nH]nc2ncc(-c3ccsc3)nc12 | -13%[70.6 µM] | 32µM* | i | ?
COCc1nc(N2CCC(c3cc(=O)[nH]c(C)n3)CC2)c2cnn(C)c2n1 | 0% | -5% | i | -18%
COc1ccccc1Nc1ccnc(N2CCCC(C(=O)NCCCc3ccccc3)C2)n1 (stereo not drawn) | . | 50µM* | . | ?
Cc1ccc(-c2cccc(CN3CCCC3C(=O)NCc3ccc(F)cc3F)c2)cc1Cl (stereo not drawn) | . | 45µM* | . | ?
SMILES | NPR1 antag | HEK293 tox | Luciferase inh | 3T3 cytotox
COc1ccc(-c2cc(C[C@H]3CNCC[C@H]3CC(=O)N3CCN(C)CC3)no2)cc1 | -5%[70.6 µM] | -27%[172 µM] | i | ?
COc1ccc(NC(=O)CCC2CCCN(C(=O)c3ccccc3SC)C2)cc1Cl (stereo not drawn) | 13µM* | ? | ? | ?
CNC(=O)CCn1ncc2cc(OCc3ccccc3-c3cccc(CO)c3)ccc21 | ? | 79µM* | 16µM* | ?
CC(C)c1nc2c(c(-c3ccc(Cl)cc3)n1)CCN(Cc1ccsc1)CC2 | . | 45µM* | . | ?
O=C(C1CC1)N1CCc2nc(-c3ccccc3)nc(-c3ccc(Cl)cc3)c2C1 | -30% | -17% | i | -23%
O=C(NC1CCN(Cc2ccccc2)CC1)c1cccc2c1CCN2C(=O)c1ccccc1 | -28% | 40µM* | i | ?
Fc1ccc(-c2cnc3n[nH]c(-c4ccccc4)c3n2)cc1 | -2%[70.6 µM] | ? | i | 28µM*
CCCCN1CCN(C(=O)c2csc(N3CCN(c4cccc(Cl)c4)CC3)n2)CC1 | -30% | 22µM* | i | ?
NC(=O)[C@@H]1CN(C(=O)c2ccncc2)C[C@H]1COc1ccccc1 | 0% | i | i | -11%
C#CCN(C)Cc1nc(C2(O)CCN(C(=O)COC)CC2)cs1 | 2%[70.6 µM] | -10%[172 µM] | i | -6%[174 µM]
Cc1nc(-c2ccc(F)cc2)n(CC(=O)NCc2ccc3c(c2)OCO3)c(=O)c1CCO | -5% | -17% | i | ?
Cc1ccc(CN2CCC3(CC2)COc2ccccc2C(=O)N3)cc1 | -4% | 28µM* | i | ?
Cc1ccc(CN2CCC3CC(=O)NCCC3C2)cc1 (stereo not drawn) | . | i | . | i
Cc1ccc(CC(=O)N2CCN(c3cc(-c4cccs4)[nH]n3)CC2)cc1 | -21% | ? | i | ?
O=C(NC[C@H]1O[C@H](Cc2cc(-c3ccc(F)cc3)on2)CC[C@@H]1O)c1ccc(F)cc1 | 16µM* | ? | 40µM* | ?
O=C([C@@H]1C[C@H](F)CN1S(=O)(=O)Cc1ccccc1)N1CCOCC1 | -2% | -5% | i | 3%
O=C(COc1ccccc1)N1CCNc2cnc(Nc3cccc(F)c3)nc2C1 | -8%[70.6 µM] | ? | i | ?
CN(Cc1ccncn1)C(=O)C1C2C(=O)N(CCc3ccncc3)C[C@@]23C=C[C@@H]1O3 (stereo partly drawn) | 9% | -7% | i | 3%
O=C(Nc1ccc2c(c1)OCO2)C1CC(=O)N(c2n[nH]c3cc(Br)ccc23)C1 (stereo not drawn) | 1% | ? | i | -23%
CC(C)c1nc2c(c(-c3ccc(O)cc3)n1)CN(Cc1ccc(OC(F)(F)F)cc1)CC2 | 0% | 22µM* | i | 22µM*
Cc1ccc(CN2CCN(C(=O)CCC3CCN(C(=O)c4ccccc4)CC3)CC2)cc1 | ? | ? | i | -24%
O=C(c1ccccc1)N1CCC2(CC1)Cc1ccccc1NC2=O | 0%[70.6 µM] | ? | i | ?
CC1(C)[C@H](Cc2cc(COc3ccccc3)on2)C[C@@H]1NC(=O)NCc1ccccc1 | ? | 63µM* | i | ?
CC1=Nc2cc(C(=O)NC(C)c3ccc4c(c3)OCCO4)ccc2Sc2ccc(Cl)cc21 (stereo not drawn) | -23% | ? | i | -12%
Cc1ccc(-c2cc(N3CCCN(C(=O)c4ccccn4)CC3)n[nH]2)cc1C | -1% | ? | i | i
Cc1ccccc1OCc1nc(C2CN(C(=O)c3ccc4nc[nH]c4c3)C2)no1 | -22% | ? | i | ?
COc1ccc(C(=O)N2CCC3(CC2)CC(Cc2nc(-c4ccccc4)no2)CCO3)cc1 (stereo not drawn) | 7.1µM* | 13µM* | ? | ?
Cc1ccc(-c2nccn3cc(C(=O)N4CCN(C5CCCCC5)CC4)nc23)cc1 | -7% | i | i | -1%

Screens (PubChem)
